Source: PubChem BioAssay
Residues, ends and D or L forms follow the SMILES beside them. *: point of attachment. Cbz = O=C(OCc1ccccc1)*; CH2Cl = ClC*

Key:
[1] = target: Tumor necrosis factor receptor superfamily member 10B (Homo sapiens) (UniProt O14763); assay: caspase-8 TRAIL sensitization, hit retest, confirmation, cell-based, NB7+caspase-8, with/without TRAIL, luminescence panel (AID 651596); settings: NB7 neuroblastoma + caspase-8, TRAIL sensitization, luminescence viability, with TRAIL, mean of runs, at 10 µM, stronger effect = higher value
[2] = as above; settings: NB7 neuroblastoma + caspase-8, without TRAIL, luminescence viability, without TRAIL, mean of runs, at 10 µM

Chain of Tumor necrosis factor receptor superfamily member 10B (Homo sapiens) (O14763 whole entry, looked up): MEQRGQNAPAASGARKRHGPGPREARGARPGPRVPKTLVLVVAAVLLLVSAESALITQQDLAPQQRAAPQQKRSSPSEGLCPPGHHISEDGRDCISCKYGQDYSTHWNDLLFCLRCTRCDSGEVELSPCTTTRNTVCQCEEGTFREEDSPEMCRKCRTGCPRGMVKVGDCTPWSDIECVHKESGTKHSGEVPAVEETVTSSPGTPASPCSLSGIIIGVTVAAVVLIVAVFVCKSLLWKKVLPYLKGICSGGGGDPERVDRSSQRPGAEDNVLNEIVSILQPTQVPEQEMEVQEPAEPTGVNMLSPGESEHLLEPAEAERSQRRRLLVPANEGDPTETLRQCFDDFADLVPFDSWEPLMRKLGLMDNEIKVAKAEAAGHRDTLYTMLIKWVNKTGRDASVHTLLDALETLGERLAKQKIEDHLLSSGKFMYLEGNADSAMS

SMILES	activity [1]	activity [2]
CN1/C(=C/C(=O)c2cccs2)Sc2ccccc21	60%	47%
Cc1cc(-c2csc3nc[nH]c(=S)c23)cc(C)c1C	79.3%	74.9%
O=C(Oc1cccc(/C=N/NC(=O)c2ccccn2)c1)c1ccc([N+](=O)[O-])cc1	42.9%	20.2%
O=C1CC(c2ccc3c(c2)OCCO3)Oc2ccc([N+](=O)[O-])cc21 (stereo not drawn)	56.3%	55.9%
O=C(Nc1ccc(-c2nc3ccccc3[nH]2)cc1)C1CCCO1 (stereo not drawn)	79.5%	71%
Cn1c(/C=C/c2ccc([N+](=O)[O-])o2)nc2ccccc2c1=O	50.8%	73.9%
CCc1ccc(C(=O)Nc2nnn(CC)n2)cc1	73.6%	75.5%
COc1cccc(NC(=O)Nc2ccc3c(c2)nc(C)n3C)c1	83.7%	82.8%
O=C(Nc1ccccc1)c1cn2ccccc2n1	54.9%	55.7%
COc1ccc(/C=N/Nc2cc(OC)ncn2)cc1	53.9%	40.8%
C=C1CC(COc2cc(=O)oc3ccccc23)(c2ccccc2)OC1=O (stereo not drawn)	89.5%	96.5%
Cc1cccc(-n2ncc3c(N4CCOCC4)ncnc32)c1	85.7%	88.5%
CCCCOc1ccc(-c2nc(=S)[nH][nH]2)cc1	67.1%	66.6%
Cc1nc(NC(=S)NC(=O)c2ccccc2)sc1C	57.1%	57%
CCc1ccc([C@H]2[C@@H]3C(=O)C[C@@H]4C(=O)N(c5ccccc5)C(=O)[C@@H]4[C@@H]3CN2S(=O)(=O)c2ccc(C)cc2)cc1	-4.35%	-7.2%
CCCCCCC[N+](CC)(CC)CCCCc1ccc(Cl)cc1	43.9%	47.1%
CC(C)c1ccc(/C=C/C(=O)Nc2nncs2)cc1	57.7%	66.2%
CCN(CC)S(=O)(=O)c1cc(NC(=O)Cn2ncc(Cl)c(Cl)c2=O)ccc1C	99.5%	99.6%
COc1ccc(OCC(=O)N/N=C(\C)c2cc3ccccc3o2)cc1	62.8%	70.2%
N/C(=N\OC(=O)c1ccccc1)c1ccn[nH]1	68.7%	68.1%
Nc1nc(-c2ccc(-c3ccccc3)cc2)cs1	51.2%	50.7%
COc1ccc(C(=O)N/N=C/c2cccnc2)cc1	34.2%	40%
CC(=O)Nc1ccc(NC(=O)CSc2nnc(NC(=O)c3ccccc3F)s2)cc1	69.5%	63.9%
CN(Cc1ccccc1)C(=O)c1ccc(Nc2nc(C(N)Cc3ccc(C(F)(F)F)cc3)cs2)nc1 (stereo not drawn)	93%	98.2%
COc1ccc(-c2cn3cc(C)ccc3n2)cc1Br	82.2%	77.3%

SMILES	activity [1]	activity [2]
COC(=O)c1ccc(NC(=O)C(=O)c2cccn2C)cc1	59.5%	51.2%
O=C(CSc1nnc(-c2ccccc2)o1)Nc1ccccc1F	55.1%	43.5%
CC(C)(C)NC(=O)C(c1ccncc1)n1c(-c2ccc(C(F)(F)F)cc2)nc2ccccc21 (stereo not drawn)	74.4%	85.8%
CC(=O)c1ccc(N2CCN(c3ccc4cc(S(=O)(=O)N5CCC(C)CC5)ccc4n3)CC2)cc1	56.4%	19.2%
COc1cc2c(cc1OC)C(c1cc(Br)ccc1F)N(C(=O)CCl)CC2 (stereo not drawn)	98.6%	98.7%
CCC(=O)c1ccc(/C=C/c2nc3ccccc3n2C)o1	61.2%	54.8%
CC(C)(C)NCCC(O)c1cc(C(F)(F)F)nc2c(C(F)(F)F)cccc12 (stereo not drawn)	97.5%	96.7%
COc1ccc(C=NNC(=O)NN=Cc2ccc(OC)c(OC)c2)cc1OC	69%	65%
O=C(Nc1nc2ccccc2[nH]1)c1cc2ccccc2o1	87.2%	87%
COc1cccc(NC(=O)Nc2nc(-c3ccc(OC)c(OC)c3)cs2)c1	98.5%	99.2%
Cc1cccn2c(=O)c3cc(C(=O)NCCc4ccccc4)c(=N)n(Cc4ccco4)c3nc12	19.5%	5.95%
O=C(CCl)N1c2ccccc2SCC1c1ccccc1 (stereo not drawn)	99.4%	98.9%
O=C(c1cc(-c2ccc3c(c2)OCO3)on1)N1CCCCC1	53.4%	48.9%
CCCn1c(Nc2nc3ccccc3n2C)nc2ccccc21	38.1%	50.4%
CCN(CC)c1ccc(C(=O)OCc2cc(=O)oc3cc(O)ccc23)cc1	83.8%	96%
COc1ccc2nc(-c3ccc(F)cc3)sc2c1	68.2%	65.7%
C/C(=N\NC(=O)COc1ccc(C(C)(C)C)cc1)c1ccc(-n2ccnc2)cc1	63.5%	49.1%
COc1ccc(/C=N/Nc2cc(C)nc(-n3nc(C)cc3C)n2)c(OC)c1	6.72%	12.9%
O=c1c2[nH]c3ccc(F)cc3c2ncn1C1CCCCC1	59.1%	49.5%
COc1ccc(OC)c(Nc2nc(N)nc(CCl)n2)c1	99%	97.5%
Fc1cccc(C2NN=C(c3ccccc3)S2)c1 (stereo not drawn)	58.6%	58.5%
CC(C)CC(NC(=O)OCc1ccccc1)C(=O)NC(Cc1ccccc1)C(=O)CCl (stereo not drawn) (Cbz-Leu-Phe-CH2Cl; configuration not given here)	62.3%	98%
COc1ccc(C(=O)c2no[n+]([O-])c2C(=O)c2ccc(OC)cc2)cc1	98.3%	99%
CCCNC(=O)c1oc2ccc3c(c2c1C)C(=O)CC(C)(C)O3	66.1%	68.4%
